# Data as given in PubChem BioAssay AID624484 (NMMLSC, 2012).
# This is one part of the list. Active and inactive are the calls of the source.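 The calls were made as follows: active = compounds whose half-maximal effective concentration is below 100 µM; inactive = the rest.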
# Assay: empty-vector K562 compound effect – cell-based, flow cytometry, cherry pick set 2, counter-screen for ABCB6 inhibitor project, dose response (AID 624484)
smiles,measurement,value
Cc1ccc(CS(=O)(=O)c2ncc(Cl)c(C(=O)Nc3nnc(C)s3)n2)cc1,outcome,inactive
